# Test results from the supplement of paper PMC13380429.
# Values without a mark were called inactive.
# Test system: Vero E6 infected with SARS-CoV-2
# Assay: inhibition of SARS-CoV-2 cytopathic effect; higher = more antiviral protection, active = above 15
# Settings: 48 h
Compound,inhibition of SARS-CoV-2 cytopathic effect (1 nM) [%],inhibition of SARS-CoV-2 cytopathic effect (8.33 nM) [%],inhibition of SARS-CoV-2 cytopathic effect (100 nM) [%],inhibition of SARS-CoV-2 cytopathic effect (833.33 nM),inhibition of SARS-CoV-2 cytopathic effect (10000 nM) [%]
CCN(CC)C(=S)SSC(=S)N(CC)CC [disulfiram],1.63,1.79,1.68,26.5% (active),13.2
OC[C@@H](O)[C@@H](O)CO [erythritol],-0.84,-2.36,-2.74,0.56%,0.5
O=C(OCCO)c1ccccc1O [2-hydroxyethyl-salicylate],0.19,1.56,-0.09,0.15%,-2.92
NC[C@@H]1O[C@H](O[C@@H]2[C@@H](CO)OC(O[C@@H]3[C@@H](O)[C@H](N)C[C@H](N)[C@H]3OC3O[C@H](CN)[C@@H](O)[C@H](O)[C@H]3N)[C@@H]2O)[C@H](N)[C@@H](O)[C@@H]1O (stereo not given in full),-1.31,-1.2,0.22,1.17%,-0.07
OC[C@H]1OC(O)[C@H](O)[C@@H](O)[C@@H]1O (stereo not given in full) [dextrose],0.5,-0.54,0.12,-9.41%,-1.07
CCCCCCOc1ccccc1C(N)=O [exalamide],-5.16,-3.3,-2.73,-0.34%,-3.76
C[N@+]1(CC2CC2)CC[C@]23c4c5ccc(O)c4O[C@H]2C(=O)CC[C@@]3(O)[C@H]1C5 [methylnaltrexone],1.92,-0.19,1.95,1.11%,1.64
